According to the OligoGym collection:

Target: HBB
Experiment: pooled miR-30 sensor sort-seq; sequence = guide strand
Settings: shRNA
Note: reference of the scale not given here.

Sequence	sensor-assay potency score (higher = more potent)
ATTCTTTGCCAAAGTGATGGGC	-0.706
AACTTCATCCACGTTCACCTTG	-0.552
ACCACCAACTTCATCCACGTTC	-1.74
TCTGATAGGCAGCCTGCACTGG	-0.723
TTTAGTAGTTGGACTTAGGGAA	0.165
TTTGCCAAAGTGATGGGCCAGC	-0.758
AACAGCATCAGGAGTGGACAGA	-1.35

Target: HBD
Experiment: as above
Settings: shRNA

Sequence	sensor-assay potency score (higher = more potent)
TCAGCTGAGAAAAAGTGCCCTT	-0.0837
TAGACCACCAGTAATCTGCCCA	-0.29
ACACACACCAGCACATTGCCCA	-0.428
ACTAAAGGCACCTAGCACCTTC	-0.765
AGCCACACCAGCCACCACCTTC	-1.62
AACAGCATCAGGAGAGGACAGA	-1.5
ACCACCAACTGCATCCACGTTC	-1.79
TTCACTTTGCCCCACAGGGCAT	-0.844
ATTCCTTGCCAAAGTTGCGGGC	-0.495
AATTCCTTGCCAAAGTTGCGGG	-0.612

Target: HBM
Experiment: as above
Settings: shRNA

Sequence	sensor-assay potency score (higher = more potent)
TGCATTTGCACGGTGAACTCGT	0.113
TTGCACGGTGAACTCGTCCTGC	0.462
TCCACGTGCTGCACCGCCGCGC	-1.37
TTGTCCACGTGCTGCACCGCCG	-1.46
TGAACTCGTCCTGCAGGTGGGA	-0.648
TCAGGTCCCAGACCTGCGCGAT	-1.04
ATTAGCAGCGGAAAGTTGGCTG	0.235
TTGGTGCTGGGGTACACCGTGA	-1.01
AACACTGGATTAGCAGCGGAAA	-1.52
TGCACGGTGAACTCGTCCTGCA	-1.03
TGCGGGAAGTAGACCTTGGTGC	-0.583
TTTGCACGGTGAACTCGTCCTG	0.188

Target: HBQ1
Experiment: as above
Settings: shRNA

Sequence	sensor-assay potency score (higher = more potent)
TTCCAGGGCCTCTGTCGTGTAG	-1.54
TGGGAGAAGTAGGTCTTCGTGG	-0.972
AAGTCTCCGGGGTAGTGCCGGG	-1.01
TAGGTCGTCCAGGCGCTCCACG	-1.23
TTACCAGCAGGCAGTGGCCCAG	-1.7
TAGACGCCGACGTTGCTGCCCA	-0.72
TTGCTGCCCAGCTTCTTCCACA	-1.27
TGTCGTGTAGACGCCGACGTTG	-0.887
TGGGCTCTGACTTGTGAGGAGC	-1.65
AAGTAGGTCTTCGTGGCGGGGA	-0.359
